Screening results from PubChem BioAssay.
Sampled rows, rich in hits. Any-hit rate of the full collection: about 0.84%.
G6PDH CS – L. mesenteroides G6PDH inhibitors, counter-screen for G6PDH-coupled screening assays, biochemical, Leuconostoc mesenteroides enzyme. glucose-6-phosphate dehydrogenase [Leuconostoc mesenteroides]. Purified L. mesenteroides G6PDH, diaphorase/resazurin coupled fluorescence, 45 min. inhibition, % at 5 µM. 200,000 compounds, 0.12% hits. AID 1020, 2008; in the data active = inhibition above about 50%
TbHK1 inh – Trypanosoma brucei hexokinase 1 inhibitors, primary screen, biochemical, G6PDH-coupled NADH absorbance, MLSCN library; AID 1430, 2008; inhibition, % at 10 µM; 220,000 compounds, 0.11% hits; hexokinase 1 [Trypanosoma brucei]; recombinant TbHK1, G6PDH-coupled NADH A340;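 active = inhibition of 50% or more in the single-dose primary screen; inactive = inhibition below 50%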
DTT redox prof – compounds producing H2O2 with reducing agent – biochemical, NIH compound library profiling, artefact control for MLSCN library redox annotation, primary screen. AID 878, 2007. 200,000 compounds, 0.03% hits. DTT-dependent redox cycling H2O2, phenol red/HRP absorbance; 100% = 100 µM peroxide control, 0% = buffer. activation, % at 10 µM;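 active = activation of at least 50% relative to the plate's high and low controls in the primary single-dose screen; inactive = activation below 50%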;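 note: compound incubated with DTT at 0.8 mM final as the reducing agent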
p97 inhibitor – inhibitors of human p97 ATPase, primary screen, biochemical | recombinant p97 ATPase, Kinase-Glo ATP luminescence, 3 h | inhibition, % at 8 µM | 220,000 compounds, 0.42% hits; in the data active = inhibition above about 15%;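 note: 0% = DMSO vehicle and 100% = wells lacking enzyme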
S1P3 antag – S1P3 receptor antagonists, primary screen, cell-based; Sphingosine 1-phosphate receptor 3 (Homo sapiens), Q99500; CHO S1P3 NFAT-BLA reporter, FRET fluorescence, antagonist mode; inhibition, % at 4.98 µM; 170,000 compounds, 0.27% hits;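 active = inhibition above the plate cutoff, the mean inhibition of test wells on that plate plus 3 SD, cut at about 28% in these data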;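 note: cells challenged with S1P at its EC80 of 0.8 µM; blue over green emission ratio from cleaved BLA substrate after 4 h stimulation; 0% = S1P-stimulated wells and 100% = unstimulated DMSO-only wells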
Target sequence (Q99500 whole entry, looked up): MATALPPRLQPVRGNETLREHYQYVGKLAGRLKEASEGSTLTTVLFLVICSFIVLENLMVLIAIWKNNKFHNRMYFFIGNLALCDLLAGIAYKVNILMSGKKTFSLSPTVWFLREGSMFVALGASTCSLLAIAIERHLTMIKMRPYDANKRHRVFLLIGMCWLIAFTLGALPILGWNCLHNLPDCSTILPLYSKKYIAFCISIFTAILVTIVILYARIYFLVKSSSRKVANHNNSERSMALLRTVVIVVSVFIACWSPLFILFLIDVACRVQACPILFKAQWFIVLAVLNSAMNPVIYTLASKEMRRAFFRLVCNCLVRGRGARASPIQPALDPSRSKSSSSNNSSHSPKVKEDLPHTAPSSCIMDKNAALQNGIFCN
p97 confirm – p97 ATPase inhibitors, retest, confirmation, biochemical. shares compounds with p97 inhibitor. recombinant p97 ATPase, Kinase-Glo ATP luminescence. inhibition, % at 8 µM. 760 compounds, 44% hits. AID 1517, 2009;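 active = percent inhibition of p97 ATPase above a set limit, the primary screen's mean plus 3 SD, cut at about 15% in these data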;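 note: 0% = DMSO wells and 100% = wells lacking p97 protein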
* marks the source's active call; other numbers are inactive results; x = not tested or not shown.

SMILES | G6PDH CS | TbHK1 inh | DTT redox prof | p97 inhibitor | S1P3 antag | p97 confirm
Cc1ccc(-c2ccc(CO)o2)cc1N | 7.8 | -7.1 | 0.4 | -1.7 | -5.3 | x
CCC(CC)c1nn2c(N)c(/C=C3\C(C)=Nc4ccccc43)c(=O)nc2s1 | x | -5.6 | x | 23.9* | 4.4 | 24.6*
N#CC1=C(N)NC(=S)C(C(N)=O)C1c1ccccc1F (configuration not stated) | x | -25.3 | x | 15.7* | -3.7 | 6.2
Cc1ccc(C)c(S(=O)(=O)C(C#N)c2nc3ccccc3nc2N2CCOCC2)c1 (configuration not stated) | 8.9 | -4.6 | -0.1 | 0.3 | -3.9 | x
C=CCNCC(O)COc1ccc(C(C)=O)cc1OC (configuration not stated) | x | -4.3 | x | 18.1* | -10.3 | 10.3
N#C/C(=C\c1coc2ccccc2c1=O)C(N)=S | -8.0 | -25.9 | -0.8 | 3.1 | -13.7 | x
O=c1nccc(Nc2ccccc2)[nH]1 | x | -6.8 | x | 1.9 | 0.0 | x
Cc1ccc(CCN2CC(C(=O)NCCCN3CCCCCC3)CC2=O)cc1 (configuration not stated) | 2.0 | -25.0 | -0.4 | 20.5* | -67.0 | 5.2
O=C(O)CC(NCc1ccco1)C(=O)OCC1CCCO1 (configuration not stated) | -3.8 | 48.7 | -3.5 | 0.0 | x | x
Cn1cccc1CC(=O)N/N=C/c1ccco1 | x | -11.9 | x | 17.2* | -12.0 | 11.8
OCCNC(=S)NC1CCCCC1 | 0.4 | 0.7 | 0.5 | 0.3 | x | x
Cc1c(-c2ccccc2)c(P(=O)(N2CCOCC2)N2CCOCC2)c2ccccn12 | 0.1 | -10.3 | 2.2 | 3.6 | -12.1 | x
CCCc1cc(=O)[nH]c(SCC(=O)Nc2ccc3c(c2)CCC3)n1 | 11.5 | 22.0 | -9.7 | 15.1* | -8.8 | 4.3
C=CCn1c(SCC(=O)c2ccc(O)c(O)c2)nnc1-c1ccccc1OC | 9.9 | 36.9 | 2.2 | 4.9 | -0.4 | x
CCN1C(=O)c2ccc(-c3nc4ccccc4c(=O)o3)cc2C1=O | 5.7 | -7.4 | 0.2 | 24.5* | -22.2 | 6.3
COC(=O)c1c(N2C(=O)Nc3ccccc3N2O)sc2c1CCCC2 | -2.7 | -10.6 | -0.2 | 8.6 | -0.7 | x
CCC(CC)c1nn2c(N)c(/C=C3\C=Nc4ccccc43)c(=O)nc2s1 | x | -12.4 | x | 1.2 | -8.4 | x
COc1ccc(NC(=O)N(CCCN(C)C)Cc2cc3cc(OC)ccc3[nH]c2=O)cc1 | 7.0 | -14.8 | 0.3 | 3.4 | 7.2 | x
Nc1ccc(N2CCOCC2)c2nonc12 | 47.0 | -4.2 | -1.3 | 46.7* | -18.2 | 1.6
COc1cccc(CN(C)CC(=O)Nc2sc3c(c2C#N)CCC3)c1OC | -0.5 | -7.8 | -0.2 | -0.6 | -9.9 | x
CC1(C)Cc2nc3sc4c(N(CCO)CCO)nnnc4c3cc2CO1 | 3.8 | -11.7 | -0.3 | 2.5 | -1.5 | x
COC(=O)N/N=C/c1cn(Cc2ccccc2Cl)c2ccccc12 | -12.0 | 32.2 | 0.9 | 3.1 | -0.5 | x
CCn1nc(CC(=O)Nc2nnc(CC(=O)N3CCOCC3)s2)c2ccccc2c1=O | 2.1 | 3.0 | 1.6 | 19.9* | x | 8.0
O=C(NC1CCCCC1)Oc1ccccc1 | x | -0.8 | x | -2.4 | -2.7 | x
O=C1NN(c2ccccc2)C(=O)/C1=C/c1cccs1 | -0.6 | -22.2 | 1.6 | 8.0 | -3.0 | x
SMILES | G6PDH CS | TbHK1 inh | DTT redox prof | p97 inhibitor | S1P3 antag | p97 confirm
Cc1cc(C(=O)OCC(=O)NC(C)C)c(C)o1 | -1.5 | -4.8 | 0.1 | -0.6 | x | x
N=c1c(C(=O)NCc2ccccc2)cc2c(=O)n3ccccc3nc2n1Cc1ccco1 | -1.4 | -4.4 | 0.9 | 22.8* | x | 13.1
CC(/C=N\N1CCN(c2ccc(Cl)cc2)CC1)=C\c1ccccc1 | 8.7 | -14.7 | 3.3 | 1.9 | x | x
Nc1nc(N)c2cc(Sc3ccc4ccccc4c3)ccc2n1 | x | -9.2 | x | 15.3* | 2.8 | 24.4*
CC(=O)c1cccc(NC(=O)C2C(c3ccccc3)C2(Cl)Cl)c1 (configuration not stated) | 1.3 | 4.6 | -0.3 | 27.7* | -7.3 | 31.8*
CN(Cc1cc([N+](=O)[O-])c2cccnc2c1O)C1CCCCC1 | 20.5 | 2.6 | 0.1 | 11.4 | -15.0 | x
Cc1ccc(S(=O)(=O)Nc2nc3c(s2)C(=O)CC(C)(C)C3)cc1 | 12.8 | -41.4 | -1.2 | 15.5* | -18.8 | 4.8
CC1CC(=O)c2c(cc3c(-c4c(O)cc(O)c5c(O)c6c(cc45)OC(C)CC6=O)c(O)cc(O)c3c2O)O1 (configuration not stated) | 18.5 | -39.9 | 1.7 | 56.0* | 3.2 | 49.4*
COc1ccc(NC(=O)c2cc(SC)ccc2Cl)cc1 | -11.3 | 0.7 | 0.1 | 15.7* | -1.6 | 4.5
Oc1ccc(-c2nc3ccccc3s2)c(O)c1 | x | -25.5 | x | 16.6* | 3.0 | 12.6
C[N+](C)(CC#N)C/C=C\c1ccccc1 | 7.2 | 4.7 | -0.7 | 16.7* | -14.4 | 4.5
O=C(Nc1ccc(Br)c2ccccc12)c1ccc2ccccc2c1O | x | -21.5 | x | 18.6* | 5.0 | 24.1*
O=C(Nc1ccc(S(=O)(=O)NCc2ccccc2)cc1)c1ccccc1[N+](=O)[O-] | -1.6 | 3.1 | 0.2 | -0.1 | 13.9 | x
COc1ccc(Nc2nc3ccccc3nc2NS(=O)(=O)c2cccs2)c(OC)c1 | x | -34.1 | x | 23.8* | -13.1 | 29.3*
N#C/C(=C/c1ccc(-c2ccc(C(=O)O)c(Cl)c2)o1)C(=O)NCC1CCCO1 (configuration not stated) | 6.2 | -18.2 | 0.0 | 27.1* | 8.9 | 37.1*
N#C/C(=C(/O)c1ccco1)c1nc2ccccc2s1 | 3.7 | -2.4 | -4.3 | -1.3 | -20.5 | x
CC1=CC(C)(C)Nc2ccc(OC(=O)CN3C(=O)CCC3=O)cc21 | 21.3 | -5.8 | -1.9 | 0.6 | 3.3 | x
COC(=O)c1sc(-c2cccs2)cc1NC(=O)/C=C/C(=O)O | x | -53.0 | x | 24.8* | 7.2 | 22.5*
O=C(Cn1c(-c2ccccc2)noc1=O)Nc1ccc(S(=O)(=O)N2CCOCC2)cc1 | 2.9 | 5.5 | 0.8 | -6.0 | 2.4 | x
O=C(Nc1ccc2nc(-c3ccco3)c(-c3ccco3)nc2c1)NC1CC1 | 22.2 | -0.6 | -0.1 | 30.6* | x | 24.5*
O=C1/C(=N\S(=O)(=O)c2cccs2)C([n+]2ccccc2)=C([O-])c2ccccc21 | x | -27.8 | x | 4.8 | -3.1 | x
O=c1c2ccccc2nc2c3ccccc3c(Cl)nn12 | 6.8 | -11.1 | -0.1 | 21.2* | 8.3 | 24.5*
Cn1cccc1CC(=O)NNC(=O)Nc1ccc(Cl)cc1 | 5.8 | 4.3 | -0.1 | 18.8* | -1.7 | 7.2
